Among the test systems are T-47D breast; BT-549 breast; MDA-MB-435 melanoma; SW-620 colon; MCF7 breast; HCT-116 colon; HCC-2998 colon; KM12 colon.
Holding throughout (assay): NCI-60 one-dose screen, 48 h (100 = growth as untreated, 0 = no growth, -100 = all killed)
Holding throughout (conditions): 10 µM unless noted

Compounds without any hit were thinned out: in the full panel of roughly 83,000, 20% have a hit.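 How to read the values: 0–100, growth inhibition (40 = 60% inhibited); 0, no net growth; -100 to 0, cell death (-40 = 40% of starting cells died; -100 = all dead).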 A number with no mark means an inactive call. Active and inactive are the calls of the source. The calls were made as follows: active = growth percent below 10; inactive = the rest.

On to `COc1cc2c(cc1OC)C1(C)N(CC2)C(=O)OC1(C)C` (centres undefined), for which the growth is 98.4% in the assay on T-47D breast; 115% with BT-549 breast; 113% in the assay with MDA-MB-435 melanoma; 103% with SW-620 colon; 91.3% with MCF7 breast; 104% in the assay on HCT-116 colon. Besides, the growth in the assay on HCC-2998 colon is 102%; in the assay on KM12 colon, 112%.
With `COc1cc(/C=C2\CCCC3=C2NC(C)=NC3c2cc(OC)c(OC)c(OC)c2)cc(OC)c1OC` (centres undefined), the growth was 79.2% in the assay with T-47D breast; 2.96% (active) with BT-549 breast; 5.2% (active) in the assay on MDA-MB-435 melanoma; -8.03% (active) in the assay with SW-620 colon; 23% with MCF7 breast; -78.2% (active) in the assay on HCT-116 colon. The growth in the assay on HCC-2998 colon was 11.9%; in the assay with KM12 colon it was 2.95% (active).
Consider `O=C(Nc1ccc(OCc2nnc(-c3ccc(Cl)cc3)o2)c(F)c1)Nc1ccc(Cl)c(Cl)c1`, for which the growth in the assay with T-47D breast was 55.8%; in the assay with BT-549 breast it was 93.6%; with MDA-MB-435 melanoma, 73.1%; with SW-620 colon, 47%; in the assay with MCF7 breast, 50.3%; with HCT-116 colon it was 29.7%. The growth in the assay with HCC-2998 colon is 85.4%; in the assay on KM12 colon, 53.7%.
Take `COC1=CC(c2ccc[nH]2)=N/C1=C\c1[nH]c(C)c(C(=O)CCC(=O)Oc2ccc3c(c2)CCC2C3CC[C@]3(C)[C@@H](O)CC[C@@H]23)c1C` (some centres undefined): the growth in the assay on T-47D breast is 20.5%; in the assay on BT-549 breast, 27%; with MDA-MB-435 melanoma, 11.9%; with SW-620 colon, -51.1% (active); in the assay with MCF7 breast, 13.6%; in the assay on HCT-116 colon it was -84.2% (active). The growth is 9.51% (active) in the assay on HCC-2998 colon and 3.48% (active) with KM12 colon.
With `CCN(C(=O)c1cc2ncccc2[nH]1)[C@H]1CCC[C@@H](NCc2cccc(F)c2)C1`, the growth with T-47D breast is 78.1%; with BT-549 breast it was 104%; with MDA-MB-435 melanoma, 97.4%; in the assay with SW-620 colon, 98.5%; in the assay with MCF7 breast, 95.7%; with HCT-116 colon, 111%. Besides, the values for the growth with HCC-2998 colon and with KM12 colon were 91.6% and 97.3%, respectively.
For the compound `Cc1cc2c(C(C)C)c(O)c(O)c(C=NCCCCC(=O)O)c2c(O)c1-c1c(C)cc2c(C(C)C)c(O)c(O)c(C=NCCCCC(=O)O)c2c1O`, the growth is 53.9% in the assay on T-47D breast; 41.6% in the assay with BT-549 breast; 61% in the assay with MDA-MB-435 melanoma; 37.1% in the assay with SW-620 colon; 32.8% in the assay on MCF7 breast; 33% in the assay with HCT-116 colon. Further, the figures for the growth in the assay on HCC-2998 colon and in the assay with KM12 colon were 40.2% and 25.6%, respectively.
For `O=C1Nc2cc(Cl)ccc2/C1=C/c1ccc(N2CCOCC2)s1`, the growth was 84% with T-47D breast; 109% in the assay with BT-549 breast; 102% in the assay on MDA-MB-435 melanoma; 102% with SW-620 colon; 86.7% with MCF7 breast; 96.6% in the assay with HCT-116 colon. The growth is 114% in the assay with HCC-2998 colon and 105% in the assay on KM12 colon.
Turning to `COc1cc(OC)cc(-c2n[nH]nc2-c2ccc3c(c2)OCO3)c1`, the growth was 55.4% with T-47D breast; 51.2% with BT-549 breast; -82.8% (active) in the assay on MDA-MB-435 melanoma; 30.8% in the assay with SW-620 colon; 24.3% in the assay with MCF7 breast; 15.7% in the assay with HCT-116 colon. Further, the figures for the growth with HCC-2998 colon and in the assay with KM12 colon were 31.9% and 25.1%, respectively.
Consider `CCN(CC)c1cc(/C=C/c2ccc(OC)c(OC)c2)nc2cc(F)c(F)cc12`, for which the growth in the assay on T-47D breast was 40.2%; with BT-549 breast, 24.5%; with MDA-MB-435 melanoma, 100%; with SW-620 colon, 104%; with MCF7 breast, 65.3%; in the assay with HCT-116 colon, 24.3%. For the same compound, the growth in the assay with HCC-2998 colon is 116%; in the assay on KM12 colon, 103%.
Turning to `NC(=O)NNC(=O)c1ccccc1`, the growth was 111% with T-47D breast; 107% in the assay with BT-549 breast; 105% in the assay on MDA-MB-435 melanoma; 108% with SW-620 colon; 100% with MCF7 breast; 99.7% in the assay on HCT-116 colon. For the same compound, the results for the growth with HCC-2998 colon and in the assay with KM12 colon were 107% and 103%, respectively.
With `CCOC(=O)CC(C#N)(CC(=O)OCC)C(=O)OCC`, the growth in the assay on T-47D breast was 105%; with BT-549 breast it was 106%; in the assay with MDA-MB-435 melanoma, 94.8%; with SW-620 colon it was 108%; with MCF7 breast it was 101%; in the assay on HCT-116 colon it was 102%. For the same compound, the growth was 109% in the assay on HCC-2998 colon and 106% with KM12 colon.
On to `COc1ccc(/C=C(\C#N)c2ccc([N+](=O)[O-])cc2)c2ccccc12`, for which the growth is 46.9% with T-47D breast; 27.9% with BT-549 breast; 62.6% in the assay on MDA-MB-435 melanoma; 74.4% with SW-620 colon; 71.8% with MCF7 breast; 43.4% with HCT-116 colon. For the same compound, the growth is 80% with HCC-2998 colon and 75.6% with KM12 colon.
As for `C=C1C(=O)O[C@H]2[C@H]1CC/C(COC(=O)NCc1cc(OC)cc(OC)c1)=C\CC[C@@]1(C)O[C@@H]21`, the growth in the assay with T-47D breast is -8.17% (active); in the assay with BT-549 breast it was -5.77% (active); with MDA-MB-435 melanoma, -29.1% (active); with SW-620 colon it was -50.5% (active); in the assay with MCF7 breast it was 0.19% (active); with HCT-116 colon, -60.4% (active). Also, the growth was 63.8% in the assay on HCC-2998 colon and 45.1% with KM12 colon.

The record behind these values is PubChem BioAssay (NCI).
